The panel holds about 83,000 compounds, 20% with a hit somewhere; the sample as a whole holds those more often.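 Note: values are percent growth. 100 is the growth of untreated cells, values between 100 and 0 indicate rising inhibition; between -100 and 0 indicates cell death.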 Unmarked numbers belong to inactive results. The source made the active and inactive calls. The calls were made as follows: active = growth percent below 10; inactive = the rest.
Legend:
Test in all cases: NCI-60 one-dose screen, 48 h (100 = growth as untreated, 0 = no growth, -100 = all killed)
[1] = tested on: T-47D breast; details: 10 µM
[2] = tested on: BT-549 breast; details: 10 µM unless noted
[3] = tested on: MDA-MB-435 melanoma; details: 10 µM unless noted
[4] = tested on: SW-620 colon; details: 10 µM unless noted
[5] = tested on: MCF7 breast; details: 10 µM unless noted
[6] = tested on: HCT-116 colon; details: 10 µM unless noted
[7] = tested on: KM12 colon; details: 10 µM unless noted
[8] = tested on: HCC-2998 colon; details: 10 µM unless noted

SMILES	growth [1]	growth [2]	growth [3]	growth [4]	growth [5]	growth [6]	growth [7]	growth [8]
Cc1c(C)n(CC(O)CNC2CCCCC2C)c2ccccc12 (configuration not stated)	-10.5% (active)	-94.3% (active)	-67.9% (active)	-77% (active)	-23.4% (active)	-81.9% (active)	-77.9% (active)	
CC(=O)Nc1ccc(Sc2ccc([N+](=O)[O-])o2)cc1	-34.3% (active)	32.6%	9.62% (active)	-76.5% (active)	26.9%	-82% (active)	56.8%	
O=[N+]([O-])c1ccc(C=C2C(Cl)=C(Cl)C(Cl)=C2Cl)cc1	47.8%	97.7%	76.1%	-59.9% (active)	34.8%	-11% (active)	73.7%	
COc1ccc(/C=C(\C#N)c2ccc(OC)cc2)cc1	47.4%	95%	2.31% (active)	38.6%	36.8%	55.4%	28.4%	
COc1cccc(C2CC(=O)Nc3cc4c(cc32)CCC4)c1OC (configuration not stated)	57.1%	62.3%	-56.5% (active)	29.3%	29.3%	57.7%	28.5%	
Cc1ccc2nc(NC(=O)CSC(=S)N3CCN(Cc4ccccc4)CC3)sc2c1	-32.5% (active)	-55.4% (active)	-38.5% (active)	-84.7% (active)	-71.2% (active)	-54.9% (active)	-92.7% (active)	
Oc1ccccc1/C=N/Nc1nc2ccccc2s1	37.8%	51.4%	56.9%	50.1%	20.2%	41.2%	22.1%	
COc1ccc(-c2nc3sccn3c2/C=C/C(=O)c2cc(OC)c(OC)c(OC)c2)cc1OC	4.81% (active)	0.662% (active)	-30.5% (active)	10.2%	4.93% (active)	7.36% (active)	-15.2% (active)	40.3%
COc1ccc(-c2csc3c2-n2cccc2C3=O)cc1O	79.6%	-26.2% (active)	-57.1% (active)	20.2%	5.97% (active)	-9.12% (active)	-2.75% (active)	
CCOC(=O)c1c(-c2cc(OC)c(OC)c(OC)c2)csc1N	94%	117%	-1.03% (active)	76.6%	78.1%	90.4%	64.2%	
O=C1C(N2CCOCC2)=Cc2cccc3cccc1c23	86.6%	109%	102%	98.3%	66.2%	94.7%	95.8%	
Oc1ccc2ccccc2c1C1NN=C(c2ccccc2)S1 (configuration not stated)	20.7%	19.5%	29.4%	40.4%	17.2%	16%	23.3%	
C=C(C)COC(=O)c1ccccc1C(=O)OCC1(C)CO1 (configuration not stated)	102%	102%	106%	105%	104%	105%	112%	
COc1cccc(C2CC(=O)Nc3cc4c(cc32)OCO4)c1OC (configuration not stated)	87.5%	101%	97%	105%	94.8%	93.6%	91.6%	
Cc1cc(=O)oc2c1ccc1oc(C(=O)c3ccccc3)c(C)c12	76.3%	101%	95.8%	92.2%	69.4%	83.5%	73.2%	
O=C(N/N=C/c1ccc(F)cc1)c1[nH]c2ccc(I)cc2c1-c1ccccc1	48.4%	20.1%	-24% (active)	33.3%	14.3%	14.8%	5.42% (active)	
N#CCCN1CCN(CCC#N)C1=S	108%	99.6%	106%	101%	101%	101%	109%	
COc1cc(C(=O)N(C(C)C)C2CCCCC2)cc(OC)c1OC	107%	143%	107%	107%	86.2%	122%	102%	
CC(=O)Nc1ccc(S(=O)(=O)N/N=C\c2ccc(Cl)c(Cl)c2)cc1	86.7%	99.7%	105%	99.7%	95.6%	101%	107%	

SMILES	growth [1]	growth [2]	growth [3]	growth [4]	growth [5]	growth [6]	growth [7]	growth [8]
CCCCCn1c(=N)n(CC(O)COc2cccc(C)c2)c2ccccc21 (configuration not stated)	-0.186% (active)	-16.9% (active)	6.94% (active)	10.8%	7.34% (active)	11%	6.37% (active)	
O=[N+]([O-])c1cc2c(cc1Br)-c1ccccc1C2	14.9%	76.8%	94.7%	83.6%	3.07% (active)	84%	58.5%	
O=C(N/N=C(\CS(=O)(=O)c1ccccc1)c1cc2ccccc2oc1=O)c1ccccc1		104%	103%	105%	102%	112%		106%
O=C(Nc1ccccc1)Oc1cccc2cccnc12	31.5%	102%	97%	48.2%		1.27% (active)		
COc1cc(C2CC(=O)Nc3c2ccc2ccccc32)cc(Br)c1OC (configuration not stated)	51.2%	10.9%	-55.5% (active)	20%	9.65% (active)	11.2%	16.2%	
CCC12CCC3c4ccc(O)cc4CCC3C1CC(O)C2O (configuration not stated)	93.9%		-2.42% (active)	43%	75.5%	64.6%	53.5%	75.9%
O=C1/C(=C/c2ccccc2F)CNC/C1=C\c1ccccc1F	9.26% (active)		-56.7% (active)	-49.8% (active)	-47% (active)	-81.8% (active)	-80.1% (active)	-89.2% (active)
CSc1nnc(-c2sc3nnc(-c4ccccc4)c(-c4ccccc4)c3c2O)o1	75%	74.1%	88.4%	92.5%	83.5%	60.9%	72.9%	
O=C1c2ccccc2-c2nnc(-c3ccc(Br)cc3)cc21		71.5%	-69.1% (active)	73.3%	14.8%	1.98% (active)		
COc1cc(-c2nc(Nc3nc4ccccc4[nH]3)nc(N)c2C#N)cc(OC)c1OC	57.8%	71.3%	14.5%		30.9%	43.3%		81.2%
COc1cccc(OC)c1OC(=O)c1ccccc1	104%		97.5%	102%	101%	103%		94.3%
CCN(CC)CCCNc1ccc(C)c2sc3ccccc3c(=O)c12	43.7%	76.5%	-85.7% (active)		-67.1% (active)	17.5%		-49.2% (active)
Cc1ccc(S(=O)(=O)N2CCc3ccc(O)c4c3C2CCc2ccccc2-4)cc1 (configuration not stated)	94%		97.7%	102%	103%	108%	95.2%	104%
FC(F)(F)c1cc(CNc2ncc(Br)c(Cl)n2)cc(C(F)(F)F)c1	89.8%	83.7%		105%	95.7%	90.2%	105%	102%
COc1c(O)c2c3c(c1OC)-c1ccccc1CC3N(S(=O)(=O)c1ccc(C)cc1)CC2 (configuration not stated)	62%		-0.0173% (active)	30%	20.2%	38.6%	27.8%	89.6%
COc1ccc(Sc2ccc3[nH]c(=O)nc(N)c3c2)cc1	94.3%	98.9%	99.8%	101%	100%	99.9%	108%	
Nc1cc2[nH]c(=O)c3ccccc3c2cc1Br	20.6%		95.3%	82.9%	24.5%	77%	78.9%	69.5%
O=C1c2ccccc2-c2cn(Cc3ccccc3)c3cccc(c23)C1c1cccnc1 (configuration not stated)	43%		6.45% (active)	30.8%	12.4%	27.9%	30.5%	56.4%

From PubChem BioAssay (NCI)
